Screening results as filed in PubChem BioAssay.
Exocytosis inh – blocks lytic granule exocytosis; TALL-104 LAMP-1 surface exposure, flow cytometry; cells stimulated with thapsigargin and PMA; actives 0.66% (n = 360,000); AID 651702; inhibition, % at 10 µM;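 active = inhibition above about 55%, limit read from the data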
TLR4-MyD88 BLA – TLR4-MyD88 interaction inhibition in cells; O00206+Q99836; HeLa CL3-4 TLR4/MyD88 BLA complementation, FRET ratio; inhibition, % at 8.4 µM; AID 861; actives 0.18% (n = 200,000); in the data active = inhibition above about 25%;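 note: 0% = vehicle and 100% = reference inhibitor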
PRMT1 FP inh – PRMT1 (human) inhibition, primary screen; Q99873; recombinant PRMT1, activity-based probe fluorescence polarization; inhibition, % at 2.79 µM; actives 1.3% (n = 370,000);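 active = inhibition above about 21% made by adding two undisclosed values, limit read from the data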
Target sequence (Q99873 whole entry, looked up): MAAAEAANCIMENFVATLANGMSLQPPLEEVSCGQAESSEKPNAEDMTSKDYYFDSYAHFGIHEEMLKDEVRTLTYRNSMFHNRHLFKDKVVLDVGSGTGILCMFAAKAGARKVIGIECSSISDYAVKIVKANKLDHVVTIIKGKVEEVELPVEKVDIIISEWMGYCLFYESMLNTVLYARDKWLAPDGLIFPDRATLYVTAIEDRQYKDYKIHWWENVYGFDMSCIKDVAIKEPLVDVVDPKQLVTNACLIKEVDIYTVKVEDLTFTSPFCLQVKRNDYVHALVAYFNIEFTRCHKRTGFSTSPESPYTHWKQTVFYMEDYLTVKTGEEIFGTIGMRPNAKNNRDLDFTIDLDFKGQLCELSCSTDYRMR
ABHD5 PLIN5 PPI – inhibitors of human ABHD5-perilipin-5 interaction. Q00G26+Q8WTS1. Split G. princeps luciferase complementation, luminescence, 4 h. inhibition, % at 4 µM. actives 0.78% (n = 360,000);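 active = inhibition above the mean inhibition across every tested compound plus 3 SD, cut at about 22% in these data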;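 note: 0% = DMSO only wells and the 100% control is not disclosed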
TLR9-MyD88 inh – inhibitors of human TLR9-MyD88 binding; CHO BLA complementation TLR9-MyD88, CCF4 FRET ratio; Q9NR96+Q99836; inhibition, % at 4.98 µM; actives 0.21% (n = 340,000);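 active = inhibition above the mean over all tested compounds plus 3 SD, cut at about 21% in these data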;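 note: 0% = DMSO only wells and 100% = clavulanate BLA inhibitor control wells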
NOD2 RIPK2 PPI – inhibitors of human NOD2-RIPK2 interaction; CHO BLA complementation NOD2-RIPK2, CCF4 ratio; actives 0.38% (n = 360,000); inhibition, % at 4.98 µM; in the data active = inhibition above about 21%;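 note: 0% = vehicle only and 100% = reference blocker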
NOD2 RIPK2 conf – confirmation of human NOD2-RIPK2 interaction inhibitors; shares compounds with NOD2 RIPK2 PPI; CHO cells, NOD2-RIPK2 BLA complementation, CCF4 FRET; inhibition, % at 4.98 µM; actives 70% (n = 1,200);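 active = mean inhibition across replicates above a set limit taken from the earlier primary screen, cut at about 21% in these data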;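 note: 0% = DMSO-only wells and the high end = clavulanate BLA-blocked wells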
BLA counter – counter-screen for NOD2-RIPK2 interaction inhibitors: BLA reporter | inhibition, % at 4.98 µM | AID 624371 | actives 57% (n = 1,200) | shares compounds with NOD2 RIPK2 PPI | CHO BLA reporter, CCF4 FRET ratio, counterscreen;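 active = mean inhibition above the low-control mean inhibition plus three low-control SD, cut at about 11% in these data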;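 note: 0% = DMSO only wells and 100% = clavulanate high control wells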
* = called active by the depositor; / = no result given; ! = not confirmed by another sample. A selection: hits, their analogues and other compounds. The true share with any hit is near 2.6%.

SMILES	Exocytosis inh	TLR4-MyD88 BLA	PRMT1 FP inh	ABHD5 PLIN5 PPI	TLR9-MyD88 inh	NOD2 RIPK2 PPI	NOD2 RIPK2 conf	BLA counter
O=C(NCc1ccccc1)C(c1ccc(C(F)(F)F)cc1)n1c(=O)c(-c2cc3ccccc3[nH]2)nc2ccccc21 (stereo not given)	5.1	/	-1.2	-11.9	/	48.9*	47.4*	68.8*
COc1ccc2c(c1)CO[C@]21O[C@H](CCO)C[C@H](O)[C@H]1O	-3.1	/	-1.4	-0.9	/	-15.9	/	/
Cn1c(SCC(=O)NNC(=O)Nc2ccccc2)nnc1-c1ccccc1	4.4	/	0.8	-5.0	15.4	24.0*	10.8	9.8
Cc1cc2cc(CN(Cc3ccc4c(c3)OCO4)C(=O)c3ccco3)c(=O)[nH]c2cc1C	5.3	4.8	/	2.4	6.8	-0.7	/	/
CCCCNC(=O)C[C@@H]1C[C@@]2(C(=O)OC)CCCCC=C2N(Cc2cccc3ccccc23)C1=O	1.1	/	5.7	7.0	/	-0.6	/	/
CCCc1cc(C(=O)N(C)CC(=O)Nc2ccc(OCC)c(OCC)c2)sc1C	-3.6	/	-0.7	-2.1	0.2	5.5	/	/
COc1ccc(CC2C(=O)NC(C)C(=O)N(C)C3Cc4ccc(cc4)Oc4cc(ccc4O)CC(C(=O)NC(C)C(=O)NC(C)C(=O)N2C)N(C)C3=O)cc1 (stereo not given)	-1.9	/	-0.4	-8.1	-1.7	22.4*	26.1*	-1.9
CCN(CC)c1ccc(-c2nn3c(-c4ccccc4OC)nnc3s2)cc1	80.4*	-9.1	/	-2.5	-3.8	22.5*	13.7	-7.3
Cc1ccc(C(=O)/C=C/c2cn(CC(O)CN3CCOCC3)c3ccccc23)cc1 (stereo not given)	14.8	5.4	-4.6	20.1	19.1	22.8*	36.2*	35.4*
c1ccc(-c2nc3c([nH]2)CCc2nonc2-3)cc1	-1.7	-2.9	-3.1	0.5	-13.2	-10.3	/	/
Cc1cccc(C)c1NC(=O)C(c1cccc2ccccc12)n1c(=O)c(-c2cc3ccccc3[nH]2)nc2ccccc21 (stereo not given)	12.7	/	1.8	2.4	/	42.0*	38.5*	64.5*
CCOC(=O)C1(Cc2cccc(Cl)c2)CCCN(C(=O)c2cc(C)on2)C1 (stereo not given)	1.4	/	-0.5	-8.4	-10.4	1.6	/	/
COC(=O)N1C[C@H](Oc2cccc3ccccc23)[C@H]2C[C@@H]1c1ccccc1O2	/	/	-0.2	/	/	/	/	/
COc1ccc(Cl)cc1-c1cc(C(=O)NCc2ccc(F)cc2)[nH]n1	31.4	/	-5.3	-11.0	/	5.1	/	/
CCOC(=O)c1ccc(NC(=O)Nc2ccon2)cc1	5.4	/	-1.3	-3.3	10.5	22.3*	21.2*	-1.6
O=C(NCc1ccc(Cl)cc1)c1cccc2c1C(=O)N(CC1CCCO1)C2 (stereo not given)	-2.6	/	-1.8	8.4	-5.8	38.9*	3.2	-1.5
CC1=NN(C(=O)c2ccc(Cn3cc(Br)c([N+](=O)[O-])n3)o2)C(O)(C(F)(F)F)C1 (stereo not given)	-1.0	-2.0	3.4	-4.1	-0.3	-5.0	/	/
O=C1OCCN1C(=O)[C@H]1[C@H](c2ccc(F)cc2)C(c2cccc(Cl)c2)=NN1c1ccc(Br)cc1	0.0	/	4.1	0.7	-12.8	26.2*	14.7	48.1*
COc1ccc(C=NNc2ccc([N+](=O)[O-])cc2S(=O)(=O)Nc2ccccc2C(=O)O)cc1OC	1.4	/	13.7	7.5	8.6	27.0*	36.1*	35.7*
COC(=O)C1=C(C)N(Cc2ccc(F)cc2)C(=S)NC1c1cccc(Br)c1 (stereo not given)	/	/	-0.4	/	/	/	/	/
CCCCCCSc1ccc([C@H]2N[C@@](C)(C(=O)OC)[C@H]3C(=O)N(C)C(=O)[C@@H]23)cc1	-1.5	/	3.4	-5.3	0.9	6.2	/	/
CCN1CCN(c2ccc(NC(=O)COc3ccc([N+](=O)[O-])cc3)cc2)CC1	-0.3	/	-0.2	-2.9	-0.2	21.0*	-1.7	-2.0
COC(=O)c1ccncc1N	-4.9	6.0	-2.3	0.0	-3.5	-5.7	/	/
Cc1ccc2c(c1)C(=O)C(=O)N2CC1COc2ccccc2O1 (stereo not given)	17.1	/	-1.4	13.4	6.2	24.2*	12.1	-4.5
O=C(Cc1cccc2ccccc12)N1CCCc2ccccc21	-0.6	9.7	-3.3	-3.5	-0.4	23.6*	10.7	6.1
SMILES	Exocytosis inh	TLR4-MyD88 BLA	PRMT1 FP inh	ABHD5 PLIN5 PPI	TLR9-MyD88 inh	NOD2 RIPK2 PPI	NOD2 RIPK2 conf	BLA counter
CSCCC(c1nc2ccccc2[nH]1)n1c(=O)c(-c2cc3ccccc3[nH]2)nc2ccccc21 (stereo not given)	5.4	/	1.4	1.6	/	40.0*	34.6*	59.4*
CCN1C(=O)N(C(C)=O)[C@@H]2C[C@H](C(=O)N3CCCC3)[C@H](C)[C@H](c3ccccc3)C[C@@H]21	/	/	-0.3	/	/	/	/	/
COC(=O)C1=C(C)N(Cc2ccc(C(F)(F)F)cc2)C(=NCc2ccc3c(c2)OCO3)NC1c1cccc(Cl)c1 (stereo not given)	/	/	-0.6	/	/	/	/	/
C[C@H](CO)N1C[C@H](C)[C@H](CN(C)Cc2cccc(F)c2)Oc2ncc(C3=CCCC3)cc2C1=O	/	/	0.5	/	/	/	/	/
CCCCNc1c(-c2ccc(-c3cccc(Cl)c3)cc2)nc2ccccn12	7.5	/	1.4	-7.1	12.5	22.4*!	15.8	15.7*
COC(=O)C1=C2SC(C)C(=O)N2C(N)=C(C#N)C1c1ccc(OC)c(OC)c1 (stereo not given)	0.6	-2.0	10.3	-1.8	0.8	-7.5	/	/
COc1ccc(-c2cc3ccc(OCC(N)=O)cc3oc2=O)cc1OC	-16.2	/	-1.3	9.7	7.6	-14.2	/	/
CC(C)=C1C2CCC1C1C(=O)N(c3ccc4c(c3)OCO4)C(=O)C21 (stereo not given)	-1.0	-7.0	-2.8	2.5	-9.9	-5.8	/	/
CCOC(=O)CNc1c(-c2ccc(Cl)cc2)nc2cnccn12	-2.2	6.1	1.1	-5.1	3.6	28.0*	24.8*	24.4*
Cc1cc(NS(=O)(=O)c2ccc(NC(=O)CSc3nnc(-c4ccccn4)n3-c3ccccc3)cc2)nc(C)n1	/	/	2.7	/	/	/	/	/
CS(=O)(=O)c1ccc(C(=O)OCC(=O)N2CCN(CCC3CCCCC3)CC2)cc1[N+](=O)[O-]	-7.6	/	6.6	12.4	/	55.0*	57.6*	8.6
O=C(CNC(=O)c1cccc([N+](=O)[O-])c1)OCCCC(=O)c1ccc(F)cc1	-1.9	/	2.3	0.0	-0.8	25.8*	-7.5	-3.7
Cc1ccc2nc(SCC(=O)Nc3cc(C(F)(F)F)ccc3N3CCOCC3)[nH]c2c1	4.0	12.6	0.2	-6.8	4.2	33.8*	14.7	-1.1
O=C(O)c1cccc(-c2ccc(/C=N/Nc3ccc([N+](=O)[O-])cc3)o2)c1	13.2	/	-4.2	11.3	19.2	27.8*	30.0*	31.6*
O=C(Nc1ccc2ncccc2c1)c1cc(-c2ccc(Cl)cc2)nc2ccccc12	/	/	-2.0	/	/	/	/	/
